# Measured values: the supplement of paper PMC12282887
# ± gives the standard deviation of the averaged measurements.
# Experiments:
# Assay in all cases: promoter activity interaction Z-score (Lux/OD deviation from empty-vector control); higher = stronger promoter induction by the compound
# [1] = tested on: E. coli BW25113 acrABp lux reporter
# Method in brief: (§1)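 Wild-type E. coli BW25113 and three single-gene deletion strains, each carrying a low-copy luxCDABE promoter reporter, were grown at 37°C in 40 µl LB Lennox per well of a 384-well plate. Every compound was applied at four 1:2 dilutions in biological duplicates, and OD600 and luminescence were read every 30 min for 12 h. Integration covered 0–8 h for wild type and 1–9 h for deletion strains, and wells under 10% of the median growth value were removed. Scores are Z-transformed residuals of growth-normalised luminescence fitted against a control.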
# [2] = tested on: E. coli BW25113 marRABp lux reporter
# Method in brief: as §1
# [3] = tested on: E. coli BW25113 micFp lux reporter
# Method in brief: as §1
# [4] = tested on: E. coli BW25113 ompFp lux reporter
# Method in brief: as §1
# [5] = 0.25 µg/ml, genetic background: wild type
# [6] = 0.25 µg/ml, genetic background: ΔmarA
# [7] = 0.25 µg/ml, genetic background: Δrob
# [8] = 0.25 µg/ml, genetic background: ΔsoxS
# [9] = 0.5 µg/ml, genetic background: wild type
# [10] = 0.5 µg/ml, genetic background: ΔmarA
# [11] = 0.5 µg/ml, genetic background: Δrob
# [12] = 0.5 µg/ml, genetic background: ΔsoxS
# [13] = 1 µg/ml, genetic background: wild type
# [14] = 1 µg/ml, genetic background: ΔmarA
# [15] = 1 µg/ml, genetic background: Δrob
# [16] = 1 µg/ml, genetic background: ΔsoxS
# [17] = 2 µg/ml, genetic background: wild type
# [18] = 2 µg/ml, genetic background: ΔmarA
# [19] = 2 µg/ml, genetic background: Δrob
# [20] = 2 µg/ml, genetic background: ΔsoxS
structure (smiles),measurement,setting,value
C/C(=C\C(=O)OCCCCCCCCC(=O)O)C[C@@H]1OC[C@H](C[C@@H]2O[C@H]2[C@@H](C)[C@H](C)O)[C@@H](O)[C@H]1O [Pseudomonic acid],promoter activity interaction Z-score,[1]; [5],-0.112 ± 0.0017
same,promoter activity interaction Z-score,[1]; [6],0.206 ± 0.33
same,promoter activity interaction Z-score,[1]; [7],0.0305 ± 0.27
same,promoter activity interaction Z-score,[1]; [8],-0.332 ± 0.5
same,promoter activity interaction Z-score,[1]; [9],-0.272 ± 0.0069
same,promoter activity interaction Z-score,[1]; [10],0.456 ± 0.14
same,promoter activity interaction Z-score,[1]; [11],-0.0699 ± 0.0047
same,promoter activity interaction Z-score,[1]; [12],-0.0985 ± 0.042
same,promoter activity interaction Z-score,[1]; [13],-0.204 ± 0.26
same,promoter activity interaction Z-score,[1]; [14],0.378 ± 0.38
same,promoter activity interaction Z-score,[1]; [15],-0.109 ± 0.35
same,promoter activity interaction Z-score,[1]; [16],0.483 ± 0.38
same,promoter activity interaction Z-score,[1]; [17],-0.0697 ± 0.066
same,promoter activity interaction Z-score,[1]; [18],-0.0876 ± 0.43
same,promoter activity interaction Z-score,[1]; [19],0.431 ± 0.61
same,promoter activity interaction Z-score,[1]; [20],-0.262 ± 0.13
same,promoter activity interaction Z-score,[2]; [5],0.11 ± 0.42
same,promoter activity interaction Z-score,[2]; [6],-0.235 ± 0.012
same,promoter activity interaction Z-score,[2]; [7],-0.0762 ± 0.015
same,promoter activity interaction Z-score,[2]; [8],0.0844 ± 0.02
same,promoter activity interaction Z-score,[2]; [9],-0.132 ± 0.23
same,promoter activity interaction Z-score,[2]; [10],0.0957 ± 0.22
same,promoter activity interaction Z-score,[2]; [11],-0.00927 ± 0.019
same,promoter activity interaction Z-score,[2]; [12],-0.0242 ± 0.093
same,promoter activity interaction Z-score,[2]; [13],-0.169 ± 0.093
same,promoter activity interaction Z-score,[2]; [14],-0.155 ± 0.7
same,promoter activity interaction Z-score,[2]; [15],-0.106 ± 0.21
same,promoter activity interaction Z-score,[2]; [16],-0.0673 ± 0.12
same,promoter activity interaction Z-score,[2]; [17],0.422 ± 0.28
same,promoter activity interaction Z-score,[2]; [18],0.511 ± 0.47
same,promoter activity interaction Z-score,[2]; [19],0.235 ± 0.31
same,promoter activity interaction Z-score,[2]; [20],0.341 ± 0.086
same,promoter activity interaction Z-score,[3]; [5],-0.00251 ± 0.014
same,promoter activity interaction Z-score,[3]; [6],-0.0765 ± 0.049
same,promoter activity interaction Z-score,[3]; [7],0.0594 ± 0.055
same,promoter activity interaction Z-score,[3]; [8],-0.253 ± 0.16
same,promoter activity interaction Z-score,[3]; [9],-0.108 ± 0.12
same,promoter activity interaction Z-score,[3]; [10],0.0535 ± 0.005
same,promoter activity interaction Z-score,[3]; [11],-0.0538 ± 0.014
same,promoter activity interaction Z-score,[3]; [12],0.11 ± 0.00091
same,promoter activity interaction Z-score,[3]; [13],-0.064 ± 0.06
same,promoter activity interaction Z-score,[3]; [14],-0.0233 ± 0.076
same,promoter activity interaction Z-score,[3]; [15],-0.144 ± 0.018
same,promoter activity interaction Z-score,[3]; [16],0.271 ± 0.095
same,promoter activity interaction Z-score,[3]; [17],-0.0515 ± 0.13
same,promoter activity interaction Z-score,[3]; [18],-0.351 ± 0.054
same,promoter activity interaction Z-score,[3]; [19],-0.275 ± 0.0059
same,promoter activity interaction Z-score,[3]; [20],-0.431 ± 0.085
same,promoter activity interaction Z-score,[4]; [5],0.431 ± 0.041
same,promoter activity interaction Z-score,[4]; [6],0.122 ± 0.59
same,promoter activity interaction Z-score,[4]; [7],0.647 ± 0.08
same,promoter activity interaction Z-score,[4]; [8],0.0332 ± 0.47
same,promoter activity interaction Z-score,[4]; [9],0.435 ± 0.061
same,promoter activity interaction Z-score,[4]; [10],0.376 ± 0.74
same,promoter activity interaction Z-score,[4]; [11],0.561 ± 0.78
same,promoter activity interaction Z-score,[4]; [12],0.388 ± 0.58
